# Assay outcomes as filed in PubChem.
# The list is not random: actives were taken first. Their share in the collection is about 5.1%.
# CRFR2-BP antag – CRF-BP/CRF-R2 complex antagonism. AID 588475. inhibition, % at 11.8 µM. actives 0.59% (n = 350,000). HEK293 CRF-R2/CRF-BP, CRF-induced calcium fluorescence;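 active = inhibition of the ligand-induced calcium signal above about 50% at the single tested concentration, limit read from the data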
# MPTP inh – blocks calcium-induced mitochondrial swelling. AID 602449. actives 1.4% (n = 360,000). inhibition, % at 10 µM. isolated mouse mitochondria, Ca2+ swelling absorbance, 30 min;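 active = inhibition of 50% or more, scaled per plate between neutral and stimulator controls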;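 note: 0% = DMSO wells given calcium and 100% = 1 mM EGTA wells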
# CRFR2-BP ag – CRF-BP/CRF-R2 complex agonism. HEK293 CRF-R2/CRF-BP, calcium dye fluorescence (FLIPR); percent of saturating CRF peptide response. activation, % at 13.2 µM. actives 0.46% (n = 350,000). AID 588473;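 active = activation of at least 50%, plus an integration ratio under a set limit after plate pattern correction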;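 note: plate controls were neutral control wells without compound for no effect and CRF at EC100 for full effect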
# TMEM16A inh – mouse TMEM16A channel inhibition, primary screen; HEK293 TMEM16A/YFP iodide influx fluorescence, ionomycin; normalized B-score (activity score, 25-100; higher = stronger inhibition) at 10 µM; actives 1.2% (n = 310,000);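 active = ratio plate-corrected score three or more library SD toward inhibition, starting fluorescence score within five deviations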;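 note: score derived from kinetic fluorescence span divided by baseline fluorescence per well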
# Target sequence (Q8BHY3 whole entry, looked up): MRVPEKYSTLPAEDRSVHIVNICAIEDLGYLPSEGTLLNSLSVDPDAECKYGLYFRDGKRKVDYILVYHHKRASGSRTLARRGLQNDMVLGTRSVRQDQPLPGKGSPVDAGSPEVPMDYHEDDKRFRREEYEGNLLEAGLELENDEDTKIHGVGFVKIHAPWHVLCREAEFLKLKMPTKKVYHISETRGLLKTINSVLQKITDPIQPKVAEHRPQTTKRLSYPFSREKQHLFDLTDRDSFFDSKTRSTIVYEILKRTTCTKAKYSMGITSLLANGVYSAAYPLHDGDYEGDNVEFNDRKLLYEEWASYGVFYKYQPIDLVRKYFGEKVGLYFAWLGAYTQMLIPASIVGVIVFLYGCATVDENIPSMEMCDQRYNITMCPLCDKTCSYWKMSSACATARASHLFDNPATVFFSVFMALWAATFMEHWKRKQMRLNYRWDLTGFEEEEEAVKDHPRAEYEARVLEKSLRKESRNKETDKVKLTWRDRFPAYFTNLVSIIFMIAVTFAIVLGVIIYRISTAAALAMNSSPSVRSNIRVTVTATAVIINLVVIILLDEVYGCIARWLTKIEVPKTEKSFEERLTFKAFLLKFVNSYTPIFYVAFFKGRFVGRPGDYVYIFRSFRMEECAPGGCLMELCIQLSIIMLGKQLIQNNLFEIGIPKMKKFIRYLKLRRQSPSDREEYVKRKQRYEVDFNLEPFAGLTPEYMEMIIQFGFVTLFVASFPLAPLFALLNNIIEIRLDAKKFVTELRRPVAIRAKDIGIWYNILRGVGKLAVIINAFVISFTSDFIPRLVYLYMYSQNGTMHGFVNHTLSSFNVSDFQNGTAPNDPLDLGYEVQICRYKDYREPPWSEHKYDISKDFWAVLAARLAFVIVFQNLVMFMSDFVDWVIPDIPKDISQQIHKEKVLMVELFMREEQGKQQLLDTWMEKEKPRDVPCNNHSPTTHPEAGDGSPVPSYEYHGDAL
# GRIN3A LBD mod – modulators (binders) of human NR3A ligand-binding domain. actives 2.5% (n = 340,000). NR3A LBD differential scanning fluorimetry, Tm shift; 0% = protein alone, 100% = glycine-bound protein. Tm shift relative to glycine control, % at 25 µM;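 active = melting temperature shift of at least 10% of the positive control shift, at one fixed dose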
# TMEM16A act – activators or potentiators of mouse TMEM16A chloride channel | Q8BHY3 | HEK293 TMEM16A/YFP-H148Q/I152L, iodide quench fluorescence; hits give low values | B-score at 10 µM | actives 0.3% (n = 340,000) | AID 623877;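 active = fluorescence-ratio B-score plate-corrected deviation score at least 3 library SD below zero, with starting fluorescence score within 5 deviations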;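 note: channel opened by trigger with iodide after compound preincubation; score built on the fluorescence ratio of max minus min over baseline; more negative score means more quench and so TMEM16A activation or potentiation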
# MPTP counter – membrane potential counter-screen of mitochondrial pore inhibitors. AID 624504. actives 78% (n = 5,000). inhibition, % at 10 µM. isolated mitochondria, Rhodamine 123 fluorescence. shares compounds with MPTP inh; in the data active = inhibition above about 22%;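 note: 0% = DMSO vehicle and 100% = positive control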
# MPTP swell DR – MPTP inhibition, dose response swelling confirmation; AID 651561; shares compounds with MPTP inh; IC50, µM; actives 58% (n = 780); isolated mitochondria swelling, absorbance; in the data active = IC50 below about 20 µM
# MPTP counter DR – counter-screen for mitochondrial permeability transition pore inhibitors, dose response; isolated mitochondria counterscreen, fluorescence read-out; IC50, µM; actives 49% (n = 780); shares compounds with MPTP inh; in the data active = IC50 below about 80 µM
# Starred values were filed as active, the others as inactive; i = inactive; . = not tested or not shown.
SMILES,CRFR2-BP antag,MPTP inh,CRFR2-BP ag,TMEM16A inh,GRIN3A LBD mod,TMEM16A act,MPTP counter,others
CSCCC(NS(=O)(=O)c1ccccc1F)C(=O)Nc1cccc(C)n1 (stereo unspecified),-9.4,1.4,0.9,i,0.2,i,.,
O=c1cc2oc3cc(O)c(O)cc3c(-c3ccccc3O)c-2cc1O,-46.5,11.5,43.9,.,-0.9,i,.,
O=C(Nc1ccccc1)Nc1ccc(-n2ccc(C(F)(F)F)n2)cc1,4.4,79.2*,1.2,i,6.9,i,82.4*,
O=C(O)c1ccccc1-c1ccc(C=c2sc3nc4cc(Br)cnc4n3c2=O)o1,.,1.2,.,.,.,.,.,
CN(C)CC1CCCCC1OC(=O)c1ccc(Cl)cc1 (stereo unspecified),-13.4,33.4,-1.2,i,-1.6,i,.,
Cc1cc(OC(F)F)ccc1NC(=O)Nc1ccc([N+](=O)[O-])cc1,8.1,98.8*,41.3,i,3.0,i,86.0*,
O=C(NCc1cccc(OC(F)(F)F)c1)c1cccc2c1C(=O)c1ccc(-c3ccc(F)cc3OCc3ccccc3)cc1S2(=O)=O,9.1,1.4,2.6,.,0.7,i,.,
Cc1ccc(-c2nc3n(n2)Cc2ccccc2-3)cc1,-0.2,-0.1,-0.6,i,1.4,i,.,
CN(NS(=O)(=O)c1ccc(Br)cc1)c1nc(C(F)(F)F)nc2ccccc12,46.5,73.2*,45.2,25*,1.9,i,86.4*,
C/C(=N/NC(=O)CNS(=O)(=O)c1ccccc1)c1ccc(Br)cc1,-7.3,-0.1,-1.5,i,-1.8,i,.,
Cc1cccc(C(=O)N2CCc3cc(-c4csc(NC(=O)CN5CCCC5)n4)ccc32)c1,-11.6,86.5*,-0.3,i,-2.7,i,4.5,MPTP swell DR=i;MPTP counter DR=37.3*
CN1CCN(CC(=O)N2CCn3c4c(c5cc(C6CCCCC6)ccc53)CCCC42)CC1 (stereo unspecified),-32.5,98.2*,7.4,i,-3.9,i,-17.1,
CC1C(=O)N(Cc2cn(CCC3OCCCO3)nn2)CCS(=O)(=O)N1Cc1ccc(-c2ccccc2)cc1 (stereo unspecified),-11.6,0.3,-1.7,.,.,.,.,
CN1CCN(C2=Cc3cc(Cl)ccc3Sc3cc(F)ccc32)CC1,-30.2,90.6*,3.4,i,1.0,i,-12.6,
CC(=O)c1ccc(OCCCCCCCOc2ccc(C(C)=O)cc2)cc1,-2.0,23.6,1.8,i,2.0,i,.,
COC(=O)c1c[nH]c2c1-c1cc(C(=O)OCc3ccccc3)n(S(=O)(=O)c3ccc(C)cc3)c1C(=O)C2=O,23.4,-0.2,-5.9,.,-2.3,i,.,
O=C(COC(=O)c1cc(S(=O)(=O)Nc2ccccc2Cl)ccc1O)Nc1nc2ccccc2s1,-1.4,90.4*,-2.0,.,23.8*,-41.5*,77.7*,
CCOC(=O)NC(=O)/C(C#N)=N\Nc1cccc(Cl)c1,4.6,92.8*,10.6,i,-1.4,i,72.9*,
O=C(Oc1ccc[nH]c1=O)c1ccc(F)cc1,20.1,-1.0,4.0,.,.,.,.,
CC(C)Nc1nc(Cl)nc(NCCOc2ccccc2)n1,5.8,1.7,-0.3,i,-3.3,i,.,
Cn1nc(-c2ccccc2)cc1NC(=O)Nc1ccc(F)cc1,-6.2,65.6*,1.3,i,-3.7,i,80.7*,
CN(C)CCNC(=O)c1cc2c(s1)-c1ccccc1OC2,14.5,60.2*,-1.6,i,0.4,i,-6.3,MPTP swell DR=14.2*;MPTP counter DR=>80
O=C(CSc1nc(-c2ccc(Cl)cc2)cs1)Nc1cccc([N+](=O)[O-])c1,20.6,84.5*,-2.2,i,26.6*,i,79.9*,
O=C(c1cc(C(=O)NCCc2ccccc2)c(=O)n(CCc2ccccc2)c1)c1cc(Cl)ccc1O,-6.7,98.5*,2.0,i,13.2*,i,79.2*,
COc1ccc2[nH]c3c(N4CCc5ccccc5C4)ncnc3c2c1,-22.4,81.1*,-1.4,i,-0.6,i,69.6*,
SMILES,CRFR2-BP antag,MPTP inh,CRFR2-BP ag,TMEM16A inh,GRIN3A LBD mod,TMEM16A act,MPTP counter,others
O=[N+]([O-])c1ccc(N2CCN(C(=S)Nc3ccc(F)cc3)CC2)cc1,12.0,5.6,-2.5,i,-6.9,i,.,
CCc1cc(C(=O)Nc2cc(S(=O)(=O)N(CC)CC)ccc2N2CCN(C)CC2)sc1C,3.5,-1.3,0.7,i,-2.2,i,.,
O=c1c2[nH]c3ccccc3c2ncn1CCCn1ccnc1,1.5,-0.1,-1.6,i,-1.3,i,.,
N#CCCN(C(=O)Nc1ccc(Cl)c(Cl)c1)c1ccccc1,-22.4,97.0*,-1.4,i,-3.3,i,92.9*,
CC(C)COC(=O)NCC12C=CC(O1)C1C(=O)N(c3ccc(Cl)cc3)C(=O)C12 (stereo unspecified),0.1,84.9*,1.8,i,3.5,i,8.7,
Fc1ccc(CN2CCN3CCCC3C2C2CCCCC2)cc1F (stereo unspecified),-8.1,56.2*,1.2,i,1.0,i,-12.5,MPTP swell DR=16.3*;MPTP counter DR=>80
O=C(c1ccc(CSc2nc3ccncc3[nH]2)cc1)N1CCN(c2cccc(Cl)c2)CC1,-26.7,89.9*,4.4,100*,-9.1,i,102.8*,
Cc1c(C(=O)Nc2ccc(Nc3ccccc3)cc2)cccc1[N+](=O)[O-],-3.0,0.5,1.7,i,8.9,i,.,
C/C(=N\OC(=O)c1cccc(C(F)(F)F)c1)c1sc(-c2ccccc2)nc1C,-4.6,0.3,2.9,i,2.1,i,.,
CCOC(=O)c1ccc(N/N=C/c2cc(Br)cc([N+](=O)[O-])c2O)cc1,36.5,74.4*,0.1,i,18.9*,i,21.4*,
Cc1ccc(-c2c(C)cc3oc(=O)cc(-c4ccccc4)c3c2C)cc1,14.5,-0.4,6.6,.,-0.7,i,.,
CC1CN(C(=O)c2cc(-c3ccc(Cl)s3)nc3ccccc23)CC(C)O1 (stereo unspecified),1.3,-1.6,-0.2,i,2.9,i,.,
O=C1NC(=Nc2ccc(Cl)cc2)/C(=C/c2ccco2)S1,-15.8,78.6*,5.3,i,-0.3,i,56.4*,
Cc1c(C(=O)NCc2ccc(F)cc2)sc(=O)n1Cc1ccc(Cl)c(Cl)c1,.,-0.6,.,.,.,.,.,
Cc1cc(C)nc(SCC(=O)N/N=C\C(Br)=C\c2ccccc2)n1,-27.5,70.6*,-0.2,i,0.2,i,65.8*,
COc1ccc(NC(=O)C2CCN(S(=O)(=O)c3cccs3)CC2)cc1OC,2.3,1.9,-0.3,.,1.1,i,.,
